{"source": "paper PMC4336329", "about": "(PLoS ONE, 2015)", "note": "The whole screen tested about 310,000 compounds, of which about 14,000 (4.5%) showed an effect of 50% or more. Effects have a minus sign here. What follows is part of a selection rich in strong results, with near analogues and random picks from the rest.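 Note: peak tail current of the secondary pulse compared with the same well before compound.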"}
{"biological_target": "human ether-à-go-go-related gene (hERG) potassium channel (human, UniProt Q12809)", "sequence (Q12809 whole entry, looked up)": "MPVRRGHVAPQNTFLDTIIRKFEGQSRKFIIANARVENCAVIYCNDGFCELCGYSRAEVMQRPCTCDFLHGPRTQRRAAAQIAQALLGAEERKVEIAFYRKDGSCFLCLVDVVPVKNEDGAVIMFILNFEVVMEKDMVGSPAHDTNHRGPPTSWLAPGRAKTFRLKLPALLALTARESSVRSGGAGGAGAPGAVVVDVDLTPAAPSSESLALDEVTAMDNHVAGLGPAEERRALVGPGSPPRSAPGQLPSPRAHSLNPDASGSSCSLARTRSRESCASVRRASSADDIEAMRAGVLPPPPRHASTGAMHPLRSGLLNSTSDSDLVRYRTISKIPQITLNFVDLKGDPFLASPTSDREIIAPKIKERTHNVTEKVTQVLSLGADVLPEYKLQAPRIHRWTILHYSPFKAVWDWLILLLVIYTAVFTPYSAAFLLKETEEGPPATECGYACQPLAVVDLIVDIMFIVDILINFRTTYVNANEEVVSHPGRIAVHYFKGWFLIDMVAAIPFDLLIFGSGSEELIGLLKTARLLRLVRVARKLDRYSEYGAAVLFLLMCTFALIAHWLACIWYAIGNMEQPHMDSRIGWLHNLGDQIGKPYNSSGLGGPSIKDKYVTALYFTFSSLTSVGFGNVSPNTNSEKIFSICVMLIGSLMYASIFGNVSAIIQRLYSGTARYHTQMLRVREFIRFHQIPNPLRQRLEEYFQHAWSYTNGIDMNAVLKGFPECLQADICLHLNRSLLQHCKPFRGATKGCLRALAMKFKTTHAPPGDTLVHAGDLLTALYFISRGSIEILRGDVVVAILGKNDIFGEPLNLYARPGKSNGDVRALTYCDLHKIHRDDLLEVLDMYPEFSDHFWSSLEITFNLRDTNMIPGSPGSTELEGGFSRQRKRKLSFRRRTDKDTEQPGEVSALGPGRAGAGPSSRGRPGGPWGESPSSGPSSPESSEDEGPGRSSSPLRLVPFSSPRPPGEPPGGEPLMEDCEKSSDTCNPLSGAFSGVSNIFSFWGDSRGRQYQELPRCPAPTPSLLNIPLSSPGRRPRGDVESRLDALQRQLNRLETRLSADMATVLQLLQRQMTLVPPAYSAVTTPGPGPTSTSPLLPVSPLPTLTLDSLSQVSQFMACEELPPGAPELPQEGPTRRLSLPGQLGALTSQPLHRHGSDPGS", "assay": "primary screen, population patch clamp on CHO cells stably expressing hERG; higher = less effect of the substance", "units": {"hERG current change (%, negative = inhibition) at 10uM": "%"}}
{"smiles": "Cc1ccc(Cl)cc1N1CCN(CCN)CC1", "hERG current change (%, negative = inhibition) at 10uM": -0.374}
{"smiles": "O=C(O)c1cc(=O)c2ccccc2[nH]1", "hERG current change (%, negative = inhibition) at 10uM": 8.86}
{"smiles": "O=C(CCC1CCCCC1)Nc1ccccc1O", "hERG current change (%, negative = inhibition) at 10uM": 3.23}
{"smiles": "CNc1nc(NN)nc(Nc2ccccc2)n1", "hERG current change (%, negative = inhibition) at 10uM": 9.76}
{"smiles": "CCCc1cc(=O)[nH]c(SCC(=O)N2CCN(c3ccc(F)cc3)CC2)n1", "hERG current change (%, negative = inhibition) at 10uM": -15.2}
{"smiles": "CCN(CC)CCC(c1ccc(N(C)C)cc1)c1c(O)cc(OC)cc1OC", "note": "(centres unmarked)", "hERG current change (%, negative = inhibition) at 10uM": -0.431}
{"smiles": "CCc1ccc(CN(C)Cc2nc(Cc3cccc(C(F)(F)F)c3)no2)nc1", "hERG current change (%, negative = inhibition) at 10uM": -28.1}
{"smiles": "O=C(COC(=O)C1CCN(C(=O)c2ccc(Cl)cc2)CC1)NC1CCS(=O)(=O)C1", "note": "(centres unmarked)", "hERG current change (%, negative = inhibition) at 10uM": 26.9}
{"smiles": "O=S1(=O)C=CC(Nc2cccc(Cl)c2)C1", "note": "(centres unmarked)", "hERG current change (%, negative = inhibition) at 10uM": 16.7}
{"smiles": "Cc1ccc2cc(C#N)c(N3CCN(C(=O)c4cccs4)CC3)nc2c1", "hERG current change (%, negative = inhibition) at 10uM": -34.2}
{"smiles": "CCCNC(=O)C1(CC2CC(c3ccccc3)=NO2)CCN(C(=O)C2(C)CC2)CC1", "note": "(centres unmarked)", "hERG current change (%, negative = inhibition) at 10uM": -17}
{"smiles": "O=C(CN1C(=O)NC2(CCCCC2)C1=O)Nc1cc(C(F)(F)F)ccc1N1CCCCC1", "hERG current change (%, negative = inhibition) at 10uM": -1.7}
{"smiles": "Cc1ccccc1-c1noc(CCC(=O)NCc2ccco2)n1", "hERG current change (%, negative = inhibition) at 10uM": -2.05}
{"smiles": "CC(=O)Oc1ccccc1/C=C/c1ccc2ccccc2[n+]1C.[I-]", "hERG current change (%, negative = inhibition) at 10uM": 11.3}
{"smiles": "CCCS(=O)(=O)c1c(S(=O)(=O)CCC)c2cc(-c3ccncc3)ccn2c1C(=O)OC", "hERG current change (%, negative = inhibition) at 10uM": -50.2}
{"smiles": "CCN(CC)S(=O)(=O)c1ccc2c(c1)nc(SCc1nc3ccsc3c(=O)[nH]1)n2CC", "hERG current change (%, negative = inhibition) at 10uM": -30.8}
{"smiles": "O=c1[nH]c2ccccc2cc1CN(c1ccccc1)S(=O)(=O)c1ccccc1", "hERG current change (%, negative = inhibition) at 10uM": 0.56}
{"smiles": "CCOC(=O)CSc1nc2ccccc2c(=O)n1-c1ccc(C)cn1", "hERG current change (%, negative = inhibition) at 10uM": 0.327}
{"smiles": "Cc1ccccc1C(=O)Nc1ccc(Cl)cn1", "hERG current change (%, negative = inhibition) at 10uM": 6}
{"smiles": "O=C(OCc1ccc([N+](=O)[O-])cc1)C1CC(=O)N(c2ccccc2)C1", "note": "(centres unmarked)", "hERG current change (%, negative = inhibition) at 10uM": -69.1}
{"smiles": "CCc1ccc2[nH]c(C)c(CN3CCCCCC3)c(=O)c2c1", "hERG current change (%, negative = inhibition) at 10uM": -46.9}
{"smiles": "O=C1C(C=NCc2ccncc2)=C(O)c2ccccc21", "hERG current change (%, negative = inhibition) at 10uM": -9.12}
{"smiles": "C=C(C)Cn1c(=O)c2c(nc3n2CC(C)CN3Cc2ccccc2)n(C)c1=O", "note": "(centres unmarked)", "hERG current change (%, negative = inhibition) at 10uM": -65.6}
{"smiles": "CCCNS(=O)(=O)c1ccc(CCC(=O)N2CCOCC2)cc1", "hERG current change (%, negative = inhibition) at 10uM": 3.77}
{"smiles": "Cc1oc(-c2ccc(Cl)cc2)nc1CS(=O)CC(=O)NCCCN1CCOCC1", "note": "(centres unmarked)", "hERG current change (%, negative = inhibition) at 10uM": -3.95}
{"smiles": "CCc1cc(C(=O)N/N=C/c2ccc(OC)cc2)c2ccccc2n1", "hERG current change (%, negative = inhibition) at 10uM": -4.27}
{"smiles": "CC(C)(C)c1ccc(OCCCN2CCCC2)cc1", "hERG current change (%, negative = inhibition) at 10uM": -56.4}
{"smiles": "N#Cc1c(NC(=O)CCN2C(=O)c3ccccc3C2=O)oc(-c2ccccc2)c1-c1ccccc1", "hERG current change (%, negative = inhibition) at 10uM": -11.7}
{"smiles": "Cc1ccc2[nH]c3c(c2c1)CN(C(=O)CN1CCCCC1)CC3", "hERG current change (%, negative = inhibition) at 10uM": -31.8}
{"smiles": "COc1ccc(C(=O)/C=C/Nc2ccccn2)cc1", "hERG current change (%, negative = inhibition) at 10uM": 2.01}
{"smiles": "O=C(Cc1ccccc1)N1CCN(c2ccc([N+](=O)[O-])cc2)CC1", "hERG current change (%, negative = inhibition) at 10uM": -55.2}
{"smiles": "CCOC(=O)c1ccc2c(c1)nc(-c1ccc(F)cc1)c1nccn12", "hERG current change (%, negative = inhibition) at 10uM": 5.55}
{"smiles": "O=C(COC(=O)c1cnccn1)Nc1ccc(Cl)cc1C(F)(F)F", "hERG current change (%, negative = inhibition) at 10uM": 0.684}
{"smiles": "c1ccc(C2CC(c3ccccc3)n3ncnc3N2)cc1", "note": "(centres unmarked)", "hERG current change (%, negative = inhibition) at 10uM": -17.3}
{"smiles": "CCCn1c(SCC(=O)c2cc(OC)ccc2OC)nnc1-c1ccco1", "hERG current change (%, negative = inhibition) at 10uM": -12.5}
{"smiles": "O=C(Nc1ccccc1N1CCOCC1)c1ccc(F)c(S(=O)(=O)N2CCOCC2)c1", "hERG current change (%, negative = inhibition) at 10uM": -12.6}
{"smiles": "CCOc1ccccc1NC1=CC(=O)CC(c2ccccc2)C1", "note": "(centres unmarked)", "hERG current change (%, negative = inhibition) at 10uM": -16.9}
{"smiles": "Cc1sc2c(c1C)C(c1ccc(C(C)(C)C)cc1)=NCC(=O)N2CC(=O)Nc1nccs1", "hERG current change (%, negative = inhibition) at 10uM": -17.9}
{"smiles": "CCOC(=O)C1=NN(C(=O)c2ccc(OC)cc2)C(O)(c2ccc(Cl)cc2)C1", "note": "(centres unmarked)", "hERG current change (%, negative = inhibition) at 10uM": -75.5}
{"smiles": "O=C(c1ccc(N2CCCC2)c([N+](=O)[O-])c1)N1CCN(S(=O)(=O)c2ccc(Cl)cc2)CC1", "hERG current change (%, negative = inhibition) at 10uM": -36.2}
{"smiles": "CCCN1CCN(CCCNC(=O)CCn2nc(-c3ccccc3)ccc2=O)CC1", "hERG current change (%, negative = inhibition) at 10uM": -47.4}
{"smiles": "CCOc1cc(/C=N/N=C(N)N)ccc1OCc1ccc(Cl)cc1", "hERG current change (%, negative = inhibition) at 10uM": -19.9}
{"smiles": "O=C(c1cc(-c2ccc(Br)cc2)nc2ccccc12)N1CCC1", "hERG current change (%, negative = inhibition) at 10uM": -44.4}
{"smiles": "COc1ccc(NC(=O)c2cc(-c3cc(C)cc(C)c3O)n[nH]2)cc1Cl", "hERG current change (%, negative = inhibition) at 10uM": -4.52}
{"smiles": "CC1(C)CC(N2CCC(=O)NC2=S)CC(C)(C)N1", "hERG current change (%, negative = inhibition) at 10uM": 3.04}
{"smiles": "CCCCCn1c(SCC(=O)OCC)nc2cc(C(=O)N3CCC(C(N)=O)CC3)ccc2c1=O", "hERG current change (%, negative = inhibition) at 10uM": -58.4}
{"smiles": "C/C=C/c1ccc(OCC(O)CNCCc2ccc(OC)cc2)c(OC)c1.O=C(O)C(=O)O", "note": "(centres unmarked)", "hERG current change (%, negative = inhibition) at 10uM": -73.4}
{"smiles": "Cc1ccc(NC2CC(=O)N(c3ccc(C)cc3)C2=O)cc1", "note": "(centres unmarked)", "hERG current change (%, negative = inhibition) at 10uM": -0.727}
{"smiles": "Brc1cccc(OCCN2CCCCC2)c1.O=C(O)C(=O)O", "hERG current change (%, negative = inhibition) at 10uM": -21.3}
{"smiles": "O=C(Cc1ccc(S(=O)(=O)N2CCCC2)s1)N1CCN(c2ccccc2)CC1", "hERG current change (%, negative = inhibition) at 10uM": -28.4}
{"smiles": "Cc1ccc(C(=O)COC(=O)CNC(=O)c2ccc(Br)o2)cc1[N+](=O)[O-]", "hERG current change (%, negative = inhibition) at 10uM": 4.86}
{"smiles": "Cc1cc(C)c(C#N)c(N2CCN(CCOc3ccc(Cl)cc3)CC2)n1", "hERG current change (%, negative = inhibition) at 10uM": -33.6}
{"smiles": "Cc1ccc(-c2nnc(N(C)C(=O)C3CCCO3)s2)cn1", "note": "(centres unmarked)", "hERG current change (%, negative = inhibition) at 10uM": 6.74}
{"smiles": "Cc1cc(C)c(C(CC(=O)c2cccs2)C(C#N)C#N)c(C)c1", "note": "(centres unmarked)", "hERG current change (%, negative = inhibition) at 10uM": -23.9}
{"smiles": "COCCCN1CN(Cc2ccccc2)CNC1=S", "hERG current change (%, negative = inhibition) at 10uM": 5.46}
{"smiles": "COC(=O)C1=C(c2ccc(F)cc2OCc2ccccc2)C[C@@H]2CC[C@H]1N2C(=O)NCCO", "hERG current change (%, negative = inhibition) at 10uM": 3.42}
